# Measurements published in PubChem BioAssay AID1850 (Southern Research Specialized Biocontainment Screening …, 2009).
# Hit rate of the full screen: of about 310,000 compounds, about 1,000 (0.32%) were called active. A selection follows. Results with a measured potency or affinity are listed apart. Unmarked numbers belong to inactive results. How the calls were made is not given here.
# Assay: Inhibition of PhoP regulon, Salmonella typhi GFP reporter cells, confirmation, 4 h (AID 1850);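 further: 0% = induced wells with vehicle and 100% = uninduced wells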
# Settings: Salmonella Typhi PhoP-promoter GFP reporter, fluorescence, at 50 µM, active compounds read high
row,SMILES,inhibition [%]
1,CCN(CC(=O)Nc1ccccc1C(F)(F)F)C(=O)CN1C(=O)NC2(CCCCC2)C1=O,-5.21
2,Nc1nc(SCC(=O)Nc2ccccc2Sc2ccccc2)n[nH]1,-1.42
3,COc1ccccc1NC(=O)CCn1cccc1,-6.32
4,C/C(=N\Nc1ccc2nncn2n1)c1cccs1,4.31
5,C/C(=N\Nc1ccc2nncn2n1)c1ccco1,2.03
6,O=C(Nc1csc(Cc2c(Cl)cccc2Cl)n1)NN1CCOCC1,-0.65
7,CN1CCN(CCCNC(=O)Nc2ccc([N+](=O)[O-])cc2)CC1,1.78
8,O=C(NCCCN1CCCC1)Nc1ccc(F)cc1,2.17
9,COCC(=O)NNC(=O)Cc1ccc(Cl)cc1,-2.72
10,CC(C)Oc1ccc(Cc2cnc(=S)[nH]c2N)cc1,7.33
11,CC(C)COc1ccc(Cc2cnc(N)nc2N)cc1,15.8
12,CCSc1ccccc1C(=O)N=C1NC(=O)CC2C(=O)NCCN12 (configuration not stated),1.96
13,O=C(COc1ccc(C(=S)N2CCOCC2)cc1)Nc1ccccc1C(F)(F)F,-0.77
14,O=C(NCCCNC(=O)c1ccc(-c2cc(Cl)ccc2Cl)o1)c1cnccn1,9.68
15,COc1cccc(C(=O)NC2=NCCS2)c1OC,2.77
16,O=C(O)c1ccc(Nc2c3ccccc3nc3ccccc23)cc1,4.42
17,CCOC(=O)Nc1c2ccccc2nc2ccccc12,-6.02
18,CC(=O)C1=C(C)NC(=O)NC1c1ccccc1OCC(=O)NCCc1ccccc1 (configuration not stated),2.94
19,Cc1nc2ccc(Br)cn2c1C(=O)N/N=C\c1ccccc1[N+](=O)[O-],-1.1
20,O=C(COc1ccc(Cl)cc1Cl)N1CCCCCC1,3.1
21,FC(F)(F)c1ccc(N/N=C/c2cccnc2)nc1,-6.21
22,O=C(Nc1ccc(Cl)c(Cl)c1)Nc1nccs1,0.93
23,O=C(Nc1ccc(Cl)cc1)Nc1nccs1,-2.29
24,C(=N\c1nccs1)/c1cccnc1,10.7
25,CC(=O)Nc1sc(N/N=C\c2cccc(Cl)c2)nc1-c1cccs1,-2.74
26,Fc1cccc(/C=N/Nc2ccccn2)c1,-0.26

row,SMILES,inhibition [%]
1,Clc1cccc(Cl)c1/C=N\Nc1nccs1,-7.79
2,Cc1csc(N/N=C\c2cccnc2)n1,-7.97
3,Cc1[nH]nc2c1C(c1ccccc1F)NC2=O (configuration not stated),8.34
4,COc1cccc(NC(=O)N(CCN(C)C)C(C)c2cccnc2)c1 (configuration not stated),1.53
5,Cc1ccc(NC(=O)CCn2cnc3ccccc3c2=O)cc1Cl,5.48
6,CCOc1ccc(NS(=O)(=O)c2ccc(C(=O)NCC(c3ccc(OC)cc3)N3CCCC3)cc2)cc1 (configuration not stated),4.44
7,Cc1cccnc1Sc1c([N+](=O)[O-])ncn1C,-0.07
8,O=C(Nc1cccnc1)C1CCC(CNS(=O)(=O)c2cccc3nsnc23)CC1 (configuration not stated),8.22
9,CC(=O)c1cc(F)ccc1OCC(=O)N1CCCc2ccccc21,5.07
10,CN1CCN(c2ccccc2NC(=O)c2ccc(N3CCCC3)c([N+](=O)[O-])c2)CC1,20.3
11,O=S(=O)(Cc1ccccc1Cl)NCCc1ccccc1,0.01
12,Cc1nc(NC(=O)c2ccccc2)sc1C,-2.8
13,Cc1sc(NC(=O)c2ccccc2)c(C(=O)c2ccccc2)c1C,-8.66
14,Cc1cc(NC(=O)c2ccccc2)cc(NC(=O)c2ccccc2)c1C,2.54
15,CCOC(=O)c1sc(NC(=O)c2ccccc2)cc1C,3.11
16,O=C(CSc1cc([N+](=O)[O-])cc(S(=O)(=O)Cc2ccccc2)c1)NC1CC1,-3.36
17,Cc1cccn2c(CNCC3OCCc4ccccc43)c(C(=O)N3CCCCC3)nc12 (configuration not stated),2.24
18,COc1ccc(C(=O)NCCc2cc3ccc(C)c(C)c3[nH]c2=O)cc1OC,-4.33
19,O=C1OCC(CO)(CO)N=C1NNc1ccccc1Cl,8.82
20,O=C1OCC(CO)(CO)N=C1NNc1cc(Cl)ccc1Cl,6.11
21,Cc1cc(C)c(NC(=O)C2CCCN2CCO)c(C)c1 (configuration not stated),6.37
22,Cc1ccccc1NC1=NC2(CCCC2)N=C(N)N1,-0.71
23,Cc1cc(C)cc(NC2=NC3(CCCCC3)N=C(N)N2)c1,18
24,COc1ccc(OC)c(NC2=NC3(CCCC3)N=C(N)N2)c1,-3.8
25,NC1=NC2(CCCC2)N=C(Nc2ccccc2)N1,0.23
26,Cc1cccc(NC2=NC3(CCCCC3)N=C(N)N2)c1C,1.1

row,SMILES,inhibition [%]
1,COc1ccc(OC)c(NC2=NC3(CCCCC3)N=C(N)N2)c1,-2.55
2,Cc1ccc(C)c(NC2=NC3(CCCCC3)N=C(N)N2)c1,-8.53
3,Cc1ccc(NC2=NC3(CCCCC3)N=C(N)N2)c(C)c1,8.94
4,COc1ccc(S(=O)(=O)N2CCCc3ccccc32)cc1[N+](=O)[O-],1.36
5,Clc1ccc(-c2c[n+]3c(n2-c2ccccc2)SCC3)cc1,22.2
6,CCc1cc2cc(C)ccc2nc1SCC(=O)Nc1cc(C)on1,-6.66
7,COc1cccc(CNC(=O)CC(NC(=O)c2ccccc2)c2ccccc2)c1 (configuration not stated),-2.43
8,O=[N+]([O-])c1cc(NCCO)c(N2CCCCCC2)c2nonc12,-4.05
9,CCCS(=O)(=O)N1CCC(C(=O)NC2CCCC(C)C2C)CC1 (configuration not stated),3.41
10,C[C@H](NC(=O)[C@@H]1Cc2ccccc2CN1)C(=O)Nc1ccc2c(c1)OCCO2,-6.47
11,CCc1cccc2c(C(=O)COC(=O)c3ccc(O)cc3)c[nH]c12,-22.3
12,CCc1cccc2c(C(=O)COC(=O)c3ccccc3)c[nH]c12,-6.08
13,O=C(c1ccco1)N1CCN(C(=O)C23CC4CC(CC(C4)C2)C3)CC1,-6.11
14,O=C(O)c1ccc(Nc2nc3ccc(Cl)cc3[nH]2)cc1,-11.1
15,O=C(O)c1ccc(-c2nnn(Cc3cccc(C(F)(F)F)c3)n2)cc1,16.4
16,CC1CCC(NC(=O)c2ccc(S(C)(=O)=O)cc2)CC1 (configuration not stated),-20
17,CCc1ccc(NC(=O)[C@H](C)NC(=O)C2CCN(C(=O)[C@@H](N)C(C)C)CC2)cc1,3.36
18,CCN(CCNC(=O)C1CCN(Cc2nc(-c3ccc(Cl)cc3)oc2C)CC1)c1ccccc1,6.02
19,Cc1oc(-c2cccc(Cl)c2)nc1CN1CCC(C(=O)NCC2CCCO2)CC1 (configuration not stated),1.34
20,Cc1oc(-c2cccc(Cl)c2)nc1CN1CCC(C(=O)NC2CC2)CC1,-4.63
21,CCN1CCN(CCNC(=O)C2CCN(Cc3nc(-c4ccc(Cl)cc4)oc3C)CC2)CC1,6.8
22,COCCCNC(=O)C(F)(F)C(F)(F)C(=O)NCCCOC,-11.6
23,S=C(NCCc1ccccn1)Nc1ccccc1,7.23
24,Cc1cc(C)c(NC(=O)COc2nncc3ccccc23)c(C)c1,-9.5
25,Cc1cccc(C)c1NC(=O)C[N+](C)(C)CC(O)COc1cccc2ccccc12 (configuration not stated),-1.2
26,CCn1cc(/C=C/C(=O)c2ccc(O)cc2)c(C)n1,2.07

row,SMILES,inhibition [%]
1,O=c1c2ccccc2nc(-c2ccc([N+](=O)[O-])cc2)n1-c1ccccc1,-1.83
2,c1ccc2c(c1)C(=NCC1CCCO1)NC2=NCC1CCCO1 (configuration not stated),-5.37
3,O=S1(=O)NC(=NC2CCCCCC2)c2ccccc21,-8.09
4,CCOC(=O)[C@@H]1[C@H]2COc3cc(OC)ccc3[C@H]2N2C(=O)N(c3ccc(C(F)(F)F)cc3)C(=O)[C@@]12C,-14.6
5,CC(=O)c1c(C)[n+]([O-])c2ccc3c(non3O)c12,14.6
6,CCOC(=O)c1c(C)[n+]([O-])c2ccc3c(non3O)c12,-9.19
7,CCCn1c(SCC(=O)OCc2ccccc2)nc2c1c(=O)n(C)c(=O)n2C,-3.63
8,Cc1ccc(S(=O)(=O)N(C)C)cc1NC(=O)COC(=O)/C=C/c1ccc2ccccc2n1,-5.07
9,CCOc1ccc(NC(=O)C(=O)NCCN2CCN(S(=O)(=O)c3ccccc3)CC2)cc1,3.61
10,O=C1[C@@H]2C(c3cccnc3)=NO[C@@H]2C(=O)N1c1ccc(Br)cc1,-5.51
11,COc1cc2cccc(OC)c(=O)c2c(O)c1OC,-19.1
12,Oc1cccc2cc3cccc(O)c3c(O)c12,7.19
13,Cc1ccc(S(=O)(=O)NCC2CCC(C(=O)N3CCN(C)CC3)CC2)cc1 (configuration not stated),5.88
14,CC(C)(C)Cc1nnc(NS(=O)(=O)c2ccc([N+](=O)[O-])cc2)s1,-2.4
15,OCCNc1nc(N2CCCCC2)nc2ccccc12,4.37
16,CC(Nc1nc(N2CCNCC2)nc2ccccc12)c1ccccc1 (configuration not stated),17.9
17,CC(Nc1nc(-c2ccccc2)nc2ccccc12)c1ccccc1 (configuration not stated),18
18,CC(Nc1nc(N2CCN(S(C)(=O)=O)CC2)nc2ccccc12)c1ccccc1 (configuration not stated),-4.59
19,CC(C)S(=O)(=O)c1nsc2nc(=O)c(/C=C3\C=Nc4ccccc43)c(N)n12,-9.31
20,Cc1occc1C(=O)NNC(=O)Nc1ccc([N+](=O)[O-])cc1,0.48
21,CC(C)(Oc1ccc(Cl)cc1)C(=O)NCCN1C(=O)S/C(=C/c2cccnc2)C1=O,-8.14
22,O=C(CN1CCN(Cc2ccc3c(c2)OCO3)CC1)Nc1ccc(F)cc1,2.19
23,O=C(O)C1C2C=CC(O2)C1C(=O)NCc1ccc2c(c1)OCO2 (configuration not stated),4.49
24,O=C(O)C(Cc1c[nH]c2ccccc12)NS(=O)(=O)c1ccc2ccccc2c1 (configuration not stated),-4.9
